Data on 48 molecules can be found in PubChem BioAssay AID651661 (Broad Institute, 2012).

About 2,300 (0.66%) of roughly 350,000 compounds were called active. Many of the other results were omitted from the sample, so actives are more common in it than they were. A number with no mark means an inactive call.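 Rule for the calls: active = mean inhibition of at least 50% after viability correction, with every replicate also passing that limit; inconclusive = mean reaches 50% but only one of two replicates passes; inactive = the rest.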

The experiment can be described thus: blockers of EWS/Fli transcriptional output – A673 cells, NR0B1 luciferase, luminescence, MLPCN library, primary screen (AID 651661).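 Note: firefly luciferase signal divided by Alamar Blue viability fluorescence both relative to DMSO.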 Conditions: A673 NR0B1-luciferase reporter, viability-normalised; at 12.6 µM; stronger effect = higher value. On the technique in general: In a reporter assay the amount or activity of a reporter protein is the signal.
As for `NC(N)=Nc1nc(-c2ccccc2)c2cc(Cl)ccc2n1`, the inhibition (as a rule, the drop in the measured response relative to a control, in per cent) is 63.6% (active). For the molecule `C[C@@H]1CN([C@H](C)CO)C(=O)c2cccc(NC(=O)Nc3ccccc3)c2O[C@@H]1CN(C)C(=O)NC1CCCCC1`, the inhibition is 4.76%. In the case of `CNC(=O)C[C@H]1CC[C@H]2[C@H](COc3ccc(NC(=O)Nc4cccc(C)c4)cc3C(=O)N2C)O1`, the inhibition is -11.4%.

With `COc1ccc(/C=C2\SC(=S)N(CCCC(=O)NC3CCCC3)C2=O)cc1OC`, the inhibition was 55.1% (active). For the molecule `COC(=O)C[C@@H]1CC[C@@H]2[C@H](COc3ccc(NC(=O)Nc4cccc(F)c4)cc3C(=O)N2C)O1`, the inhibition is 33.6%.

With `CCCCCCCCn1c2c(c(=N)c3c1CCC3)CCCC2`, the inhibition is 55.8% (active). Regarding `Cc1ccccc1S(=O)(=O)Nc1ccc2c(c1)C(=O)N(C)[C@@H]1CC[C@@H](CC(=O)O)O[C@@H]1CO2`, the inhibition is 2.06%. Take `Cc1ccccc1S(=O)(=O)N1C[C@@H]2N[C@H](C1)C2c1ccc(-c2cccc(C(=O)N(C)C)c2)cc1` (stereo partly drawn): the inhibition was -5.91%. The result for `COc1cccc(-c2ccc([C@H]3[C@H]4CN(C(=O)NC(C)C)CC(=O)N4[C@H]3CO)cc2)c1` reads 1.6%; that for `CCCC(=O)N1CC2(C1)CN(C(=O)COC)[C@@H](CO)c1c2c2ccc(OC)cc2n1C`, 23.9%.

Consider `CCOc1ccc(OCc2ccc(C(=O)N(C)c3ccccc3)o2)cc1`, for which the inhibition was -36.4%. Take `O=C(C1CCC1)N1CCN(c2ccccc2)CC1`: the inhibition was -2.08%. Consider `COc1ccc(S(=O)(=O)Nc2ccc3c(c2)C(=O)N([C@H](C)CO)C[C@@H](C)[C@H](CN(C)C(=O)Nc2ccc4c(c2)OCO4)O3)cc1`, for which the inhibition was 0.75%. On to `O=C(OC12CC3CC(CC(C3)C1)C2)c1ccc(NCc2cc(O)ccc2O)cc1`, for which the inhibition is 30.8%.

For the molecule `COc1cc(SC)ccc1C(=O)NNC(=O)C1COc2ccccc2O1` (stereo not drawn), the inhibition is -2.85%. For `O=C(Nc1ccc(Cl)cc1)C1Cc2c(-c3ccc4c(c3)OCO4)ccnc2O1` (stereo not drawn), the inhibition is 8.69%.

Consider `C[C@H](CO)N1C[C@H](C)[C@H](CN(C)C(=O)Nc2ccc3c(c2)OCO3)Oc2cc(C#Cc3ccncc3)ccc2S1(=O)=O`, for which the inhibition was 22.2%. Take `Nc1c(C(=O)NCc2ccccc2)nnn1Cc1cccc(Cl)c1`: the inhibition was 53% (active). For `CCCN1CCN(CCCNC(=O)CN2C(=O)COc3ccccc32)CC1` the value was 5.75%; for `CC(=O)Nc1ccc(C=Cc2ccc([N+](=O)[O-])cc2)cc1`, -72.7%; for `CC(C)NC(=O)N1[C@H](C#N)[C@H](c2ccc(C#CC3CCCCC3)cc2)[C@H]1CO`, 19.7%. For `COc1ccc(NC(=O)C2Cc3c(-c4ccc5c(c4)OCO5)ccnc3O2)cn1` (stereo not drawn) the value was 52.6% (active). Turning to `C[C@H]1CCCCO[C@@H](CN(C)Cc2ccc(C(F)(F)F)cc2)[C@@H](C)CN([C@@H](C)CO)C(=O)c2cc(NC(=O)Nc3ccccc3)ccc2O1`, the inhibition was 19.3%. As for `COc1ccc(NC(=O)C2(C)Cc3c(-c4cccc(NC(C)=O)c4)ccnc3O2)cc1` (stereo not drawn), the inhibition was 72% (active). The result for `CCNC(=O)C[C@@H]1CC[C@@H]2[C@@H](COc3ccc(NC(=O)Nc4ccccc4F)cc3C(=O)N2C)O1` reads -3.28%; that for `C[C@@H]1CCCCO[C@H](CN(C)CC2CC2)[C@@H](C)CN([C@H](C)CO)C(=O)c2cc(NC(=O)Nc3ccc(F)cc3)ccc2O1`, -1.94%; that for `O=C(O)C(=Cc1ccc([N+](=O)[O-])cc1)CCc1ccccc1`, 5.5%. Consider `CCC(=O)N1CC(=O)N2[C@@H](CO)[C@H](c3ccc(C#CC4CCCC4)cc3)[C@@H]2C1`, for which the inhibition was 56.6% (active). `CN1CCN(CCCCOc2ccccc2-c2ccccc2)CC1`: the inhibition is -2.32%. For the molecule `O=C(NC[C@@H]1[C@@H](c2ccccc2)[C@H](CO)N1C(=O)C1CCC1)NC1CCCC1`, the inhibition was 14.7%. With `C[C@H](CO)N1C[C@H](C)[C@H](CN(C)Cc2ccc(C(=O)Nc3ccccc3N)cc2)Oc2ccc(NS(C)(=O)=O)cc2C1=O`, the inhibition was 27%.

With `COc1ccc(NC(=O)C2(C)Cc3c(-c4ccc(C(N)=O)cc4)ccnc3O2)cc1` (stereo not drawn), the inhibition was 9.42%.

For the molecule `COc1cc(Cn2c3ccc(NC(=O)CC(C)c4ccccc4)cc3c(=O)n2C)ccc1F` (stereo not drawn), the inhibition is 11%. On to `COc1ccc(OC)c(NC(=O)c2sc3nc(C)cc(C)c3c2N)c1`, for which the inhibition is -6%.

Turning to `N#C[C@@H]1[C@H](c2ccccc2-c2ccccc2F)[C@@H](CO)N1C(=O)c1ccccn1`, the inhibition was 31.4%.

`Cc1nc(N=C(N)N)nc2c(C)cccc12`: the inhibition is 34.9%. As to `COc1cc2[nH]c(=S)n(Cc3ccc(F)cc3)c(=O)c2cc1OC`, the inhibition was 11.2%. For `CO[C@@H]1CN(C)C(=O)c2cc(NC(=O)c3ccc(F)cc3)ccc2OC[C@H](C)N(C(=O)CN(C)C)C[C@H]1C`, the inhibition was 1.32%. Regarding `COCC#Cc1ccc([C@@H]2[C@H](CO)N3C(=O)CN(C(=O)C4CCC4)C[C@@H]23)cc1`, the inhibition is -1.21%.

As to `COc1ccc2c3c(n(C)c2c1)[C@@H](CO)N(C)CC31CN(S(=O)(=O)c2cccs2)C1`, the inhibition is 3.63%. The result for `COC(=O)C(CC#Cc1ccc2c(c1)[C@]1(C(=O)N2)[C@H](c2ccccc2OCCO)N2[C@H](c3ccccc3)[C@H](c3ccccc3)OC(=O)[C@H]2[C@@H]1C(N)=O)C(=O)OC` reads 70.7% (active); that for `CCN(CC)CCNC(=O)c1ccc(NC(=O)c2cc(-c3ccncc3)nc3ccccc23)cc1`, 8.49%; that for `CO[C@H]1CN(C)C(=O)c2cc(NS(=O)(=O)c3ccccc3)ccc2OC[C@H](C)N(C(=O)NC(C)C)C[C@@H]1C`, -7.63%.

Take `CCn1c(C)c(C)c2cc(C(=O)N3CCN(c4cccc(C)c4C)CC3)ccc21`: the inhibition is 5.16%. In the case of `O=C(CCl)N(Cc1cccc([N+](=O)[O-])c1)c1cccc(Cl)c1`, the inhibition was 60% (active). With `C[C@H]1CN([C@@H](C)CO)C(=O)c2cc(-c3ccncc3)cnc2O[C@@H]1CN(C)C(=O)c1cccc(F)c1`, the inhibition is -6.09%.

Consider `Cc1noc(C)c1NC(=O)N(C)C[C@H]1OCCCC[C@@H](C)Oc2ccc(NS(=O)(=O)c3ccc(Cl)cc3)cc2C(=O)N([C@@H](C)CO)C[C@H]1C`, for which the inhibition was -7.3%. `CCOc1ccc(CCN2C(=O)c3cccnc3C2=O)cc1OCC`: the inhibition was 9.92%.
